Source: PubChem BioAssay
The source made the active and inactive calls. Unless noted, no rule for the calls is given here.

Experiments:
[1] = liver-stage malaria parasite load reduction – cell-based, known kinase inhibitor set, luminescence, hepatoma host viability (AID 624392); conditions: Plasmodium liver stage in hepatoma cells, luciferase luminescence, concentration not given here; liver cell % of control: measured here: host liver cell viability; parasite % of control: stronger effect = lower value;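 also: infected cells incubated roughly two days before readout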
[2] = altered dexamethasone sensitivity, NF-kB reporter, cell-based, luciferase, IL-1B stimulus (AID 624486); conditions: IL-1B + dexamethasone, luminescence; percent of negative control (+Dex): actives lie on both sides, concentration not given here; z-score: measured here: IL-1B alone, no Dex;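 as to percent of negative control (+Dex): 100% = mean signal of vehicle control wells on the plate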
[3] = C. elegans survival during P. aeruginosa infection – whole organism (AID 651566);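 also: tested at 14 µM; sign flipped so higher z means a lower ratio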; conditions: C. elegans killed by P. aeruginosa, survival ratio
[4] = pro-inflammatory signaling induction in mouse macrophages – cell-based, murine, luminescence (AID 652131); conditions: murine macrophage pro-inflammatory reporter, stronger effect = higher value
[5] = molecular target: Cellular tumor antigen p53 (Homo sapiens) (UniProt P04637); test: GFP-p53 level modulators in HPV16+ cells – imaging, known kinase inhibitor set, EGFP/DsRed ratio (AID 1053116); conditions: GFP-p53 stability, stronger effect = higher value; EGFP object count: measured here: GFP-p53 positive objects count;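 also: cells exposed to compounds for 24 h at 37 °C before reading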
[6] = inducers of IRF3 signaling, differentiated THP-1 – cell-based, PMA-stimulated THP-1, luminescence (AID 1053176); conditions: PMA-differentiated THP-1, IRF3 reporter luminescence; stronger effect = higher value
[7] = MELAS cybrid and Rieske KO viability enhancers – cell-based, MELAS cybrids, Rieske KO mouse fibroblasts, CellTiter-Glo, primary screen (AID 1508586;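 active = mean z-score across replicates of 1.96 or higher in either the MELAS or the Rieske mutant cell line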;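 also: z relative to plate mean and SD of compound and empty wells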); conditions: low glucose
[8] = MELAS cybrid survival, CellTiter-Glo 48 h, stronger effect = higher value
[9] = Rieske KO mouse fibroblast survival, CellTiter-Glo 72 h

Cellular tumor antigen p53 (Homo sapiens), sequence (P04637 whole entry, looked up): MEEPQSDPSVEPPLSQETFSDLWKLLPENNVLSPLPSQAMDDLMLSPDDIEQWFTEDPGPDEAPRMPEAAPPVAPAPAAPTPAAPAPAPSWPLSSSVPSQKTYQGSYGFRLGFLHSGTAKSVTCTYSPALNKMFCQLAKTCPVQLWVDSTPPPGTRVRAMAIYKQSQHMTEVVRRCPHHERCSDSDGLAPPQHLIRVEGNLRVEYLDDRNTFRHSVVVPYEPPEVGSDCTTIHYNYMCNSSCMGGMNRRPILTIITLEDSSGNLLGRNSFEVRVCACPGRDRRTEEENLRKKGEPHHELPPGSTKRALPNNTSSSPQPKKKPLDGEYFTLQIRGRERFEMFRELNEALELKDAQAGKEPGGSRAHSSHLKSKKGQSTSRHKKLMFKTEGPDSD

| SMILES | liver cell % of control [1] [%] | parasite % of control [1] | percent of negative control (+Dex) [2] | z-score [2] | z-score [3] | z-score [4] | EGFP object count [5] | EGFP/DsRed ratio [5] | fraction signal [6] | z-score [7, 8] | z-score [7, 9] |
| --- | --- | --- | --- | --- | --- | --- | --- | --- | --- | --- | --- |
| O=C1N=c2ccc(N=Cc3c(O)[nH]c4ccccc34)cc2=N1 | 79.5 | 117% (inactive) | 86% (inactive) | -0.205 | -0.24 (inactive) | 1.12 (inactive) | 5.5 | 0.268 (inactive) | -0.0005 (inactive) | 1.49 (inactive) | -0.0625 |
| C[C@@H](Oc1cc(-n2cnc3ccc(OCC4CCN(C)CC4)cc32)sc1C(N)=O)c1ccccc1C(F)(F)F | 80.7 | 130% (inactive) | 98.5% (inactive) | -0.76 | -1.17 (inactive) | -2 (inactive) | 12 | 0.346 (inactive) | -0.0025 (inactive) | 0.571 (inactive) | 0.279 |
| O=C(O[C@H]1CN[C@H](C#Cc2cc3ncnc(Nc4ccc(Cc5ccccc5)cc4)c3s2)C1)N1CCOCC1 | 106 | 85.4% (inactive) | 88% (inactive) | -1.34 | -0.335 (inactive) | 0.302 (inactive) | 5.5 | 0.104 (inactive) | -0.006 (inactive) | -0.24 (inactive) | -0.218 |
| COc1cc(/C=N/Nc2ncnc3[nH]ncc23)ccc1O | 81.7 | 96.9% (inactive) | 87.5% (inactive) | -0.055 | 0.42 (inactive) | -0.354 (inactive) | 2.5 | 0.119 (inactive) | 0.001 (inactive) | 0.451 (inactive) | -0.093 |
| CCC(=O)Nc1ccc(C)c(-c2ccc(C(=O)NCC3CC3)cc2)c1 | 51.4 | 136% (inactive) | 103% (inactive) | 1.16 | 0.67 (inactive) | 1.18 (inactive) | 3 | 0.0318 (inactive) | 0.001 (inactive) | -0.0107 (inactive) | -0.287 |
| Cc1ccc2[nH]c(O)c(N=Nc3ccc(S(N)(=O)=O)cc3)c2c1 | 164 | 128% (inactive) | 102% (inactive) | 0.885 | -0.295 (inactive) | -0.079 (inactive) | 5 | 0.439 (inactive) | -0.0055 (inactive) | -0.101 (inactive) | -0.00523 |
| Clc1ccc(-c2nn3ncccc3c2-c2ccnc(Nc3ccccc3)n2)cc1 | 149 | 29.7% (inactive) | 84% (inactive) | -0.705 | 0.79 (inactive) | 0.464 (inactive) | 4 | 0.304 (inactive) | -0.004 (inactive) | 0.298 (inactive) | -0.499 |
| O=C(O[C@H]1CN[C@H](C#Cc2cc3ncnc(Nc4ccc5c(ccn5Cc5cc(F)ccc5F)c4)c3s2)C1)N1CCOCC1 | 93.4 | 75.1% (inactive) | 62% (inactive) | -2.06 | 0.505 (inactive) | 2.01 (inactive) | 3 | 0.0606 (inactive) | -0.0085 (inactive) | -0.816 (inactive) | -0.0743 |
| NC(=O)c1cc(-c2ccncc2)cc(-c2ccccc2)c1N | 95.8 | 55.5% (inactive) | 52% (inactive) | -4.61 | -0.845 (inactive) | -1.14 (inactive) | 2.5 | 0.104 (inactive) | 0.0085 (inactive) | -0.817 (inactive) | -0.475 |
| COc1cc2c(cc1Nc1nc(Nc3ccsc3C(N)=O)c3cc[nH]c3n1)N(C(=O)CN(C)C)CCC2 | 54.7 | 369% (inactive) | 95.5% (inactive) | -0.185 | -0.225 (inactive) | 2.59 (inactive) | 1.5 | 0.0536 (inactive) | -0.007 (inactive) | 2.79 (active) | 10.1 |
| CC(=O)Nc1cccc(C#Cc2cncnc2Nc2ccc(OCc3cccc(F)c3)c(Cl)c2)n1 | 82.2 | 102% (inactive) | 68% (inactive) | -2.19 | 0.02 (inactive) | 0.499 (inactive) | 6.5 | 0.198 (inactive) | -0.0035 (inactive) | 0.392 (inactive) | -0.337 |
| Nc1nccc(C#Cc2cncnc2Nc2ccc(OCc3cccc(F)c3)c(Cl)c2)n1 | 107 | 81.2% (inactive) | 83.5% (inactive) | -0.655 | 0.82 (inactive) | -1.19 (inactive) | 313 | 1.99 (active) | -0.0105 (inactive) | -0.936 (inactive) | 0.011 |
| CC1=C(C(=O)Nc2ccc3n[nH]c(C)c3c2)C(c2ccc(C(F)(F)F)cc2)CC(=O)N1 (centres undefined) | 99.2 | 202% (inactive) | 82.5% (inactive) | -1.14 | 0.355 (inactive) | -0.104 (inactive) | 2.5 | 0.0851 (inactive) | -0.006 (inactive) | -0.0625 (inactive) | -0.632 |
| NS(=O)(=O)c1ccc(-c2cc3ccncc3cc2OCc2ccccc2)cc1 | 218 | 144% (inactive) | 81% (inactive) | -1.8 | -0.345 (inactive) | 6.56 (active) | 4.5 | 0.0743 (inactive) | -0.005 (inactive) | -0.151 (inactive) | -0.251 |
| CCn1c(-c2nonc2N)nc2cnc(Oc3cccc(NC(=O)c4ccc(N(C)C)cc4)c3)cc21 | 88.6 | 248% (inactive) | 96% (inactive) | -0.295 | -0.06 (inactive) | 1.22 (inactive) | 3.5 | 0.117 (inactive) | -0.0105 (inactive) | 0.0951 (inactive) | 0.0229 |
| CNC(=O)c1cncc(/C=C/c2c(C)cccc2C)c1 | 106 | 86.6% (inactive) | 91.5% (inactive) | 0.11 | 0.025 (inactive) | -0.466 (inactive) | 4 | 0.149 (inactive) | 0.0135 (inactive) | 1.23 (inactive) | 0.0124 |
| NS(=O)(=O)c1cccc(-c2cc3ccncc3cc2OCc2ccccc2)c1 | 147 | 183% (inactive) | 95% (inactive) | 0.36 | 1.48 (inactive) | -0.246 (inactive) | 3.5 | 0.215 (inactive) | -0.012 (inactive) | 2.15 (active) | 0.958 |
| N#Cc1c(NC(=O)CN2CCOCC2)sc2c1CCCC2 | 105 | 134% (inactive) | 98% (inactive) | -0.1 | 0.4 (inactive) | 0.254 (inactive) | 3.5 | 0.0894 (inactive) | 0.0015 (inactive) | -0.581 (inactive) | -0.17 |
| NS(=O)(=O)c1cccc(NC2CC(c3ccc(F)cc3)NN2)c1 (centres undefined) | 86.1 | 117% (inactive) | 92.5% (inactive) | 0.55 | 0.39 (inactive) | 4.5 (inactive) | 7.5 | 0.474 (inactive) | -0.0055 (inactive) | 1.38 (inactive) | -0.322 |
| NS(=O)(=O)c1ccc(N=Nc2c(O)[nH]c3cccc(CCc4ccncc4)c23)cc1 | 87.4 | 102% (inactive) | 92.5% (inactive) | -0.56 | -0.35 (inactive) | 4.97 (inactive) | 4 | 0.0896 (inactive) | -0.003 (inactive) | -0.234 (inactive) | -0.178 |
| OCCCNc1nccc(-c2c(-c3ccc(F)cc3)nn3cc(C(F)(F)F)ccc23)n1 | 124 | 77.5% (inactive) | 106% (inactive) | 1.02 | 0.765 (inactive) | 0.66 (inactive) | 2 | 0.0239 (inactive) | -0.0065 (inactive) | -0.607 (inactive) | 0.0984 |
| CC1=C(C(=O)Nc2ccc3[nH]ncc3c2)C(c2ccc(F)cc2)N=C(c2ccc(C(F)(F)F)nc2)N1 (centres undefined) | 102 | 138% (inactive) | 86% (inactive) | -1.21 | 0.02 (inactive) | 0.13 (inactive) | 2 | 0.0614 (inactive) | -0.004 (inactive) | -0.75 (inactive) | -0.3 |
| CN(C)C(=O)O[C@H]1CN[C@H](C#Cc2cc3ncnc(Nc4ccc(OCc5cccc(F)c5)c(Cl)c4)c3s2)C1 | 97.6 | 127% (inactive) | 92% (inactive) | -0.215 | 0.225 (inactive) | -0.738 (inactive) | 2 | 0.131 (inactive) | 0.001 (inactive) | -0.153 (inactive) | -0.193 |
| COc1cc2ncn(-c3cc(OCc4ccccc4C(F)(F)F)c(C(=O)N(C)C)s3)c2cc1OC | 104 | 116% (inactive) | 89.5% (inactive) | -0.475 | 0.535 (inactive) | 0 (inactive) | 8.5 | 0.396 (inactive) | -0.002 (inactive) | 0.0168 (inactive) | -0.0859 |
| Fc1ccc(-c2cc(C3CNNC3c3ccccn3)ccn2)cc1 (centres undefined) | 162 | 60.9% (inactive) | 81% (inactive) | -1.07 | 0 (inactive) | -0.015 (inactive) | 3 | 0.0511 (inactive) | -0.0065 (inactive) | 0.213 (inactive) | -0.249 |
| O=C1NC(=O)C(c2cccc(Cl)c2)=C1Nc1ccc(Cl)c(C(=O)O)c1 | 102 | 122% (inactive) | 96.5% (inactive) | 0.205 | -0.33 (inactive) | -0.043 (inactive) | 2.5 | 0.103 (inactive) | 0 (inactive) | -0.755 (inactive) | -0.327 |
| Cc1ccc2c(-c3ccnc(Nc4ccc5c(c4)OCCO5)n3)c(-c3ccc(C(F)(F)F)cc3)nn2n1 | 142 | 33.6% (inactive) | 86% (inactive) | -0.095 | -1.23 (inactive) | 0.821 (inactive) | 1.5 | 0.0121 (inactive) | 0.002 (inactive) | -0.379 (inactive) | 0.474 |
| Fc1cccc(COc2ccc(Nc3ncnc4cc(-c5ccc[nH]5)sc34)cc2Cl)c1 | 45.8 | 16.2% (inactive) | 66.5% (inactive) | -1.57 | 0.215 (inactive) | -0.371 (inactive) | 3 | 0.034 (inactive) | -0.0045 (inactive) | -0.761 (inactive) | -0.0837 |
| COC(=O)c1cncc(/C=C/c2c(C)cc(O)cc2C)c1 | 108 | 131% (inactive) | 108% (inactive) | 1.96 | 0.295 (inactive) | -0.608 (inactive) | 4.5 | 0.286 (inactive) | -0.0065 (inactive) | 0.159 (inactive) | 0.14 |
